# According to PubChem BioAssay (NCATS):
# Inconclusive results are not listed. A number with no mark means an inactive call. Active and inactive are the calls of the source. Calls come from the whole dose curve; as a rule, active = well fitted cell-killing curve with a large enough effect; inconclusive = small, poorly fitted or top-dose-only effect; inactive = flat fitted curve, though single readings scatter.
# Assay: Viability qHTS for inhibitors of the SERCaMP assay screened against the NCATS CANVASS Library (AID 1347400); note: nearly all actives have a fitted effect of over 70% in size
# Details: SH-SY5Y SERCaMP cells viability, CellTiter-Glo, 48 h; series mostly up to 92.2 µM; activity change, negative = cytotoxicity: at the top concentration
# In short: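 Measures loss of viability in SERCaMP reporter SH-SY5Y cells treated for 48 h with compounds; luminescent ATP detection by CellTiter-Glo.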
# % is set by controls: 0 for no effect and ±100 for the full control effect; potency is the fitted concentration of half-maximal effect.
SMILES,"activity change, negative = cytotoxicity [%]",Potency
CC1=CC2CC[C@@H]3[C@@H](C)C[C@H](C)[C@@H](C1)N23 (stereo partly drawn),14.4,
CC=C1CN(C=O)[C@H]2C[C@@H]1[C@@H](C(=O)OC)[C@@]13CCOC21Nc1ccccc13 (stereo partly drawn),-9.33,
C[C@@H]1CC[C@@H](c2ccoc2)N2C[C@@]3(CC[C@@H]12)CS[C@@]1(CC[C@H]2[C@H](C)CC[C@@H](c4ccoc4)N2[C@@H]1O)C3,,13.5 µM (active)
CCN1C[C@]2(C)CC[C@@H](O)[C@]34C1[C@H](C[C@H]23)C12CCC(CC14)[C@](O)(CO)[C@H]2O (stereo partly drawn),-3.09,
CO[C@@H](/C=C/CC/C=C/C(=O)O)[C@@H](O)[C@H](C)[C@@H](O)/C(C)=C/[C@H](C)C(=O)CCCC1CC(=O)NC(=O)C1,13.5,
CCCC[C@@H]1CC[C@H]2CCCC(CCC)N12 (stereo partly drawn),-8.19,
C[C@]12CC(O)C3[C@@H](CCC4C[C@@H](O)CC[C@@]43CO)[C@@]1(O)CCC2C1=CC(=O)OC1 (stereo partly drawn),5.26,
CO[C@@H](/C=C/CC/C=C/C(=O)O)[C@@H](O)[C@H](C)/C=C(\C)[C@@H](O)[C@H](C)C(=O)CCCC1CC(=O)NC(=O)C1,8.3,
O=C(c1ccccc1O)c1[nH]c(Cl)c(Cl)c1-n1c(C(=O)c2ccccc2O)cc(Cl)c1Cl,,19.1 µM (active)
CC[C@@H]1CN2CC[C@@]3(O)C(=Nc4cccc(OC)c43)[C@@H]2C[C@@H]1/C(=C\OC)C(=O)OC,-2.72,
c1ccc2c3c([nH]c2c1)CNCC3,-1.01,
CNCCc1ccccc1,-0.762,
CCCCC[C@@H]1OC(=O)[C@@H](C)N(C)C(=O)[C@H](CCCCC)OC(=O)C(C)N(C)C(=O)[C@H](CCCCC)OC(=O)[C@@H](C)N(C)C(=O)[C@H](CCCCC)OC(=O)C(C)N(C)C1=O (stereo partly drawn),,38.1 µM (active)
